Composite z-score and z-score data for 5 compounds are collected here from PubChem BioAssay.

Active and inactive are the calls of the source.

Test [1] has as its system Plasmodium falciparum Sir2 (PF13_0152, Sir2A). The test can be described thus: Plasmodium falciparum Sir2A binding compounds – biochemical, small-molecule microarray, 635 nm fluorescence, primary screen (AID 1098).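 Also: score merges spot fluorescence intensity with its signal-to-noise ratio.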 To be noted: fluorescence 635 nm, higher = more signal.
Test [2] in a line: probe aDKK1 binding to arrayed compounds – biochemical, biotinylated probe, 635/667 nm fluorescence, primary screen (AID 1099).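 Also: score merges 667nm spot fluorescence with signal to noise across triplicate slides.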 Conditions: small-molecule microarray, higher = more signal.
The nature of test [3]: probe aCHRDL2 binding to arrayed compounds – biochemical, biotinylated probe, 635/667 nm fluorescence, primary screen (AID 1100). Conditions: small-molecule microarray, higher = more signal.
Test [4] is described as follows: change in splice reporter luminescence, either direction, cell-based, HEK293, spliceosome inhibition project, primary screen (AID 1101).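 Also: HEK293 cells carrying a splicing-competent luciferase reporter gene; test concentration not given here.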 To be noted: HEK293 splicing luciferase reporter, 24 h, higher = more signal, called active from +8 up or from −8 down.
Test [5] has as its target Fibroblast growth factor 10 (Homo sapiens) (UniProt O15520). The test is described as follows: compounds binding fibroblast growth factor 10 – biochemical, small-molecule microarray, 635 nm fluorescence, primary screen (AID 1102). To be noted: FGF10 binding, fluorescence 635 nm, higher = more signal.
The test system of test [6] is glycogen synthase kinase-3 (GSK3A per assay name; protocol says GSK3B). The test is described as follows: compounds binding glycogen synthase kinase-3 – biochemical, small-molecule microarray, 635 nm fluorescence, GSK3A, primary screen (AID 1103). Also: the record names both GSK3A and GSK3B. Conditions: fluorescence 635 nm, higher = more signal.
Test [7] concerns the target Epidermal growth factor receptor (Homo sapiens) (UniProt P00533). The test can be described thus: compounds binding epidermal growth factor receptor – biochemical, small-molecule microarray, 635 nm fluorescence, primary screen (AID 1104).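 Also: score merges 667 nm emission intensity with spot signal to noise over triplicate slides.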 To be noted: EGFR binding, higher = more signal.
Test [8] has as its target Follistatin-related protein 3 (Homo sapiens) (UniProt O95633). The test can be described thus: compounds binding follistatin-related protein 3 – biochemical, small-molecule microarray, 635 nm fluorescence, primary screen (AID 1105).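 Also: score merges emission near 667 nm and signal to noise per printed spot across three slides.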 To be noted: FSTL3 binding, higher = more signal.
Test [9] deals with Dickkopf-related protein 1 (Homo sapiens) (UniProt O94907). The test can be described thus: small molecules binding DKK1 protein – biochemical, small-molecule microarray, 635 nm fluorescence scan, primary screen (AID 1106).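 Also: score merges emission near 667 nm with signal to noise over three replicate slides.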 To be noted: higher = more signal.
Sequence of Dickkopf-related protein 1 (Homo sapiens) (O94907 whole entry, looked up): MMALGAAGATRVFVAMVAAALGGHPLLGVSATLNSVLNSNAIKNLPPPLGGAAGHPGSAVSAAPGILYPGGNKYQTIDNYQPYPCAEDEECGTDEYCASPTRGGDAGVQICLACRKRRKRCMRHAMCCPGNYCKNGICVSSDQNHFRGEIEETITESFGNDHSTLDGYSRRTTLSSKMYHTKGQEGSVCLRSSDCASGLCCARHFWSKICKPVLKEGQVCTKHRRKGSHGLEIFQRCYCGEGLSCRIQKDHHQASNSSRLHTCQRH
Test [10] concerns Inhibin beta A chain (activin A). The test is described as follows: small molecules binding activin A – biochemical, small-molecule microarray, 635 nm fluorescence scan, primary screen (AID 1107).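 Also: mouse activin A protein probed at 4.33 µg/mL on printed slides; score merges bound-protein fluorescence near 667 nm with spot signal-to-noise.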 Conditions: INHBA, higher = more signal.
The subject of test [11] is Human papillomavirus type 1a protein E7 (residues 44-93). The test can be described thus: small molecules binding HPV E7 44-93 – biochemical, small-molecule microarray, residues 44-93, 635 nm fluorescence, primary screen (AID 1108).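 Also: E7 fragment applied at 1 µg/mL in TBST for 1 h at 4 C; score combines spot fluorescence with its signal to noise ratio.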 Conditions: fluorescence 635 nm, higher = more signal.
Test [12] is described as follows: hepatitis C replication reporter changes, two-sided – Huh7 cells, luciferase reporter, HCV replication inhibitor project, primary screen (AID 1109).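 Also: huh7 hepatoma cells harbouring a luciferase neomycin HCV replicon reporter; luciferase luminescence as measure of HCV replicon replication; test concentration not given here.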 Conditions: Huh7 HCV replicon luciferase reporter, 48 h; higher = more signal. In general terms: In a reporter assay the amount or activity of a reporter protein is the signal.
In test [13] the target is Left-right determination factor 2 (Homo sapiens) (UniProt O00292). The test can be described thus: small molecules binding LEFTY2 protein – biochemical, small-molecule microarray, 635 nm fluorescence scan, primary screen (AID 1110). Conditions: higher = more signal.
Sequence of Left-right determination factor 2 (Homo sapiens) (O00292 whole entry, looked up): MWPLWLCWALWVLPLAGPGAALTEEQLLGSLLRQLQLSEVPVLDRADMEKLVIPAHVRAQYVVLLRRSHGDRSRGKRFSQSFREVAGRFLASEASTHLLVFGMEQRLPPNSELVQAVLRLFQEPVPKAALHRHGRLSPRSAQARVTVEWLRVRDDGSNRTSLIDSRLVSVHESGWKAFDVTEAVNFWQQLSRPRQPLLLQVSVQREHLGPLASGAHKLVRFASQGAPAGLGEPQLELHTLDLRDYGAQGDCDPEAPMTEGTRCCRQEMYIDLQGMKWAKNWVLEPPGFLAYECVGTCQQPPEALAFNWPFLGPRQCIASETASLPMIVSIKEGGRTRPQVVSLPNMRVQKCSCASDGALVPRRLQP
Test [14] concerns the target Calmodulin-1 (Homo sapiens) (UniProt P0DP23). The test is described as follows: small molecules binding calmodulin-1 with EGTA – biochemical, small-molecule microarray, Cy5-labelled CALM1, profiling panel (AID 1111).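 Also: labelled calmodulin applied in Tris saline Tween buffer holding calcium plus EGTA and DTT.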 To be noted: Cy5-CALM1 binding fluorescence, higher = more signal.
Test [15] shares this target. The test is described as follows: small molecules binding Ca-loaded calmodulin-1 – biochemical, small-molecule microarray, Cy5-labelled CALM1, plus calcium, artefact control for SMM control-protein annotation, profiling panel (AID 1112).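 Also: score merges spot fluorescence with signal to noise from triplicate slides.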 To be noted: Cy5-CALM1 binding fluorescence, higher = more signal.
The nature of test [16]: probe aWnt5a binding to arrayed compounds – biochemical, biotinylated probe, 635/667 nm fluorescence, primary screen (AID 1113).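 Also: score merges 667 nm fluorescence intensity with signal-to-noise per printed feature.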 To be noted: small-molecule microarray, higher = more signal.
Test [17] is described as follows: probe aShh binding to arrayed compounds – biochemical, biotinylated probe, 635/667 nm fluorescence, primary screen (AID 1114).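 Also: probe is biotin-labelled aShh protein from a stem cell growth factor screen; measures binding of labelled protein to compounds printed on the slide; score merges feature fluorescence at 667 nm with signal-to-noise.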 To be noted: small-molecule microarray, higher = more signal.
Test [18] in a line: probe aNog binding to arrayed compounds – biochemical, biotinylated probe, 635/667 nm fluorescence, primary screen (AID 1115).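 Also: probe is biotinylated aNog protein used at 0.15 µg/mL for 1 h at 4 C; z-score combines 667 nm fluorescence of each spot with its signal to noise.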 To be noted: small-molecule microarray, higher = more signal.
Test [19] has as its target Torsin-1A-interacting protein 1 (Homo sapiens) (UniProt Q5JTV8). The test is described as follows: compound microarray binding of lysate hLAP1 – cell lysate, small-molecule microarray, COS7 lysate, 635/667 nm fluorescence, primary screen (AID 1116). Conditions: 635 nm fluorescence, higher = more signal.
Test [20] deals with Alpha-bungarotoxin (Bungarus multicinctus) (UniProt P60615). The test can be described thus: compounds binding labelled alpha-BTX control protein – biochemical, small-molecule microarray, Alexa647 label, 635/667 nm fluorescence, artefact control for SMM control protein annotation, profiling panel (AID 1117). Conditions: alpha-BTX-A647 binding fluorescence, higher = more signal.
Sequence of Alpha-bungarotoxin (Bungarus multicinctus) (P60615 whole entry, looked up): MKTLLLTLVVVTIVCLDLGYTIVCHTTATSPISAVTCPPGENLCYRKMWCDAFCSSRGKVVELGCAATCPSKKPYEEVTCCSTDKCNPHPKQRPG

Sequence of Fibroblast growth factor 10 (Homo sapiens) (O15520 whole entry, looked up): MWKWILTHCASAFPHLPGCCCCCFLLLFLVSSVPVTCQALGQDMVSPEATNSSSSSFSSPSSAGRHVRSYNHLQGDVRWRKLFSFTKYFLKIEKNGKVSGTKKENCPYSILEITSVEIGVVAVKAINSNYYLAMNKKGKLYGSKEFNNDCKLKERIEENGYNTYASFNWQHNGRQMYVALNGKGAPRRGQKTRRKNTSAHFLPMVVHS
Sequence of Follistatin-related protein 3 (Homo sapiens) (O95633 whole entry, looked up): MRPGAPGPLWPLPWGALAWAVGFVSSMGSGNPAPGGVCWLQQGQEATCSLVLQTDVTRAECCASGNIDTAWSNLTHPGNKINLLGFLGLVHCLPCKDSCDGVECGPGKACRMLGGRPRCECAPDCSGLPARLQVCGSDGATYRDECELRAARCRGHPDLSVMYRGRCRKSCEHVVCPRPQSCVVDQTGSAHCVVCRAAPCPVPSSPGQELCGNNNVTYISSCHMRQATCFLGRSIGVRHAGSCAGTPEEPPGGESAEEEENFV
Sequence of Torsin-1A-interacting protein 1 (Homo sapiens) (Q5JTV8 whole entry, looked up): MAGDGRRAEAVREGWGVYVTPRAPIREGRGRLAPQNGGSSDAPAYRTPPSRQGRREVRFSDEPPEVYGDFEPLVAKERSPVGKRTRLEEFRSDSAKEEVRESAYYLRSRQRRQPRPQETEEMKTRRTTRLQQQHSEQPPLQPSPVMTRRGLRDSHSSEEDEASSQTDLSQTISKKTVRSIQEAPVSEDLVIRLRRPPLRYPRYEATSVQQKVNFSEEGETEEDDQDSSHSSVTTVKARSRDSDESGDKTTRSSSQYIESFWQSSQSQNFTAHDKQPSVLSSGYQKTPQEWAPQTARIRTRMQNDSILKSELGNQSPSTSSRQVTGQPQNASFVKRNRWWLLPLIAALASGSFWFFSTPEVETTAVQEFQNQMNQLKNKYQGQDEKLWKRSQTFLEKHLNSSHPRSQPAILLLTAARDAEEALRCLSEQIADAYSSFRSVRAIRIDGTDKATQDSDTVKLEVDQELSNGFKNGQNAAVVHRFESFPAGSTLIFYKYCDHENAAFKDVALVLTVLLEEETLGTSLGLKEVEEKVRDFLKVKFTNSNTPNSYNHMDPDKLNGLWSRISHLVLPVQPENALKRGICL
Sequence of Epidermal growth factor receptor (Homo sapiens) (P00533 whole entry, looked up): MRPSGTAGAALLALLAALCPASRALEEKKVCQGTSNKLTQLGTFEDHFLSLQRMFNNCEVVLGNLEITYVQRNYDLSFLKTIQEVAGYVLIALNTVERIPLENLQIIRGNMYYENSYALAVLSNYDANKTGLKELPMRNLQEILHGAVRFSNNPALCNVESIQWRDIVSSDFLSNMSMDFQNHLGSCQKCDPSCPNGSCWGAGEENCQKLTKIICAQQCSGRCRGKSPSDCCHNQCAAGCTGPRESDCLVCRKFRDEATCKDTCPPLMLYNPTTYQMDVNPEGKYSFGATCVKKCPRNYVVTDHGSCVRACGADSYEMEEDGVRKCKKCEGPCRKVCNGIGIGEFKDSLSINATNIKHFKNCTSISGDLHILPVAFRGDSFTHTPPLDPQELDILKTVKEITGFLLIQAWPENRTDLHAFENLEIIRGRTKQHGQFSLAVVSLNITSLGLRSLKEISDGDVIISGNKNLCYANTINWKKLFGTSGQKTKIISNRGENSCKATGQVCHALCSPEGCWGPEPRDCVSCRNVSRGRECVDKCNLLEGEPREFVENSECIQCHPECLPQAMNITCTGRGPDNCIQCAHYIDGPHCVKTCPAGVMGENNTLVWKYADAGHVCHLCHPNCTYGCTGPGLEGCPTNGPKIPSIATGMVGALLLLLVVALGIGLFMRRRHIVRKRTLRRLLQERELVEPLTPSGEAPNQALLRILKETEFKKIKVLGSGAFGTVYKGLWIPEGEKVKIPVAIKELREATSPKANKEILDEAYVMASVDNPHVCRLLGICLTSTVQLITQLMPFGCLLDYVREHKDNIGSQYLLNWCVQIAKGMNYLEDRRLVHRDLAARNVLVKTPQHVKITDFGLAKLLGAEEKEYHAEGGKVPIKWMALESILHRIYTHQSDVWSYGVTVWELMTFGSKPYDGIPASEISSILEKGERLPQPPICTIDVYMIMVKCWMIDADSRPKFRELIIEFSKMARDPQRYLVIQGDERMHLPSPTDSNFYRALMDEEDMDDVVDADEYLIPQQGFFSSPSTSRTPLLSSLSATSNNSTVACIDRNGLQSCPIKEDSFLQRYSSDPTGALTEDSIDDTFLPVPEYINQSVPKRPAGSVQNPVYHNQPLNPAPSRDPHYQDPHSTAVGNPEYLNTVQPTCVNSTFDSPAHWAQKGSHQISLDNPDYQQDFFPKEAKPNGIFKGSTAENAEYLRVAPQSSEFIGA

For `C=C(CCCC)C(=O)CC[C@@H](OC(=O)c1cccnc1)c1ccc(OCCO)cc1`, the composite z-score is 1.25 in test [1]; -0.191 in test [2]; -0.266 in test [3]; 1.67 in test [5]; 0.704 in test [6]; 0.298 in test [7]. The composite z-score in [8] was 1.39; in test [9] it was 0.714; in [10] it was 0.982; in test [11] it was 0.849; in test [13], 0.249; in test [14], -0.588. Moreover, the composite z-score in test [15] is -0.684; in test [16] it was -0.0161; in test [17] it was -0.243; in test [18], -0.374; in test [19], 0.903; in test [20] it was 0.172. For the same compound, the z-score in test [4] is 2.51 (inactive); in test [12] it was -2.35.
On to `CCCCC(=C=CC[C@H](O)c1ccc(OCCO)cc1)C[C@H](O)COCc1ccccc1`, for which the composite z-score is 1.07 in test [1]; -0.221 in test [2]; -0.0323 in test [3]; 0.793 in test [5]; -0.171 in test [6]; -0.304 in test [7]. Besides, the composite z-score is -0.603 in test [8]; -0.259 in [9]; 1.12 in test [10]; 0.383 in test [11]; -0.233 in test [13]; -0.567 in test [14]. Besides, the composite z-score was -0.377 in test [15]; -0.0685 in [16]; 0.14 in test [17]; -0.0168 in test [18]; 0.941 in [19]; 0.134 in [20]. Besides, the z-score in [4] is -0.639 (inactive); in test [12] it was -1.77.
With `COCCOC(=O)N1C(=O)[C@@]2(c3cc(C#CCNC(N)=O)ccc31)[C@H](c1ccc(OCCO)cc1)N1[C@H](c3ccccc3)[C@H](c3ccccc3)OC(=O)[C@H]1[C@@H]2C(N)=O`, the composite z-score was 0.826 in test [1]; 0.695 in test [2]; 0.435 in test [3]; 0.748 in test [5]; -0.0886 in test [6]; 1.14 in test [7]. Moreover, the composite z-score in test [8] came out at 0.455; in test [9] it was 0.204; in test [10], 1.07; in test [11], 1.33; in test [13] it was 0.437; in test [14], 0.741. Besides, the composite z-score was 0.585 in test [15]; -0.089 in test [16]; 0.225 in test [17]; 0.54 in test [18]; 0.803 in [19]; 0.667 in test [20]. Further, the z-score is 0.928 (inactive) in [4] and -0.106 in test [12].
Regarding `CN1C(=O)[C@@]2(Cc3ccccc3)N=C(c3ccc(OCCCO)cc3)O[C@H]2c2ccccc21`, the composite z-score came out at 0.318 in test [1]; 0.428 in test [2]; 1.02 in [3]; 1.3 in [5]; 1.32 in [6]; 0.261 in test [7]. The composite z-score in test [8] is 1.11; in test [9], 0.191; in test [10], 1.16; in test [11], 1.3; in [13] it was 0.879; in [14], 0.329. In addition, the composite z-score in [15] was 0.458; in [16], -0.0495; in test [17], 0.0372; in test [18], 1.26; in test [19], 0.344; in test [20], 0.846. Besides, the z-score is -0.528 (inactive) in test [4] and -2.57 in [12].
Take `COc1ccc([Si](C)(C)[C@@H]2[C@@H](CC(=O)N3Cc4ccccc4C[C@H]3CO)O[C@]3(C(=O)N(c4ccccc4)c4ccccc43)[C@H]2C)cc1`: the composite z-score in [1] came out at 2.04; in [2], 0.713; in [3] it was 0.449; in [5], 1.09; in test [6], 1.26; in test [7], 0.799. The composite z-score was 1.37 in test [8]; 1.1 in [9]; 0.816 in test [10]; 1.38 in test [11]; 0.671 in [13]; 1.75 in test [14]. Moreover, the composite z-score in test [15] amounted to 1.36; in test [16], 0.418; in [17] it was 0.293; in [18], 1.14; in test [19] it was 0.553; in [20] it was 1.26. The z-score in test [4] is -0.0709 (inactive); in test [12] it was -4.41.
